The list is not random: actives were taken first. Their share in the collection is about 11%.
Vaccinia mCherry – inhibitors of vaccinia virus infection (mCherry reporter signal); Potency, µM (highest dose often 36.5 µM), for the others: top-dose activity change, negative = inhibition, hits mostly inhibitors; Vaccinia virus mCherry reporter infection, fluorescence; actives 0.63% (n = 310,000); calls by dose curve; tested in A549 cells; note: % is set by controls: 0 for no effect and ±100 for the full control effect; nearly all actives have a fitted effect of over 35% in size
Pf growth 48h – inhibits P. falciparum growth in the first generation, 48 h | actives 5.9% (n = 310,000) | P. falciparum luciferase growth in erythrocytes, 48 h | Potency, µM (series often up to 28.7 µM), inactives show top-dose activity change, negative = inhibition, actives largely listed as inhibitors | AID 504832; note: % is set by controls: 0 for no effect and ±100 for the full control effect
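Here the parasites carry a stable luciferase gene and grow inside erythrocytes in Albumax-based RPMI medium with compound for one erythrocytic cycle. Activity is scored as loss of luminescent signal.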
HCV inhibitor – blocks hepatitis C virus; Huh7.5.1 HCVcc-Cre infection, luciferase reporter, 44 h; Potency, µM (series often up to 41.8 µM), inactives show at the highest dose activity change, negative = inhibition, hits mostly inhibitors; actives 3.4% (n = 340,000); note: % is set by controls: 0 for no effect and ±100 for the full control effect
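Infectious HCV cell culture screen: compound-treated cells (1,000/well, pre-plated 4 h) are infected with HCVcc-Cre at roughly 0.5 moi and grown 44 h. Infection is quantified by luciferase signal after 15 min substrate incubation at room temperature.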
Vaccinia Venus – inhibitors of vaccinia virus (Venus reporter); Vaccinia virus Venus reporter expression, fluorescence; actives 0.46% (n = 330,000); AID 720580; Potency, µM (series often up to 36.5 µM), for the others: at the top dose activity change, negative = inhibition, most hits filed as inhibitors; calls by dose curve; tested in A549 cells; note: % is set by controls: 0 for no effect and ±100 for the full control effect; nearly all actives have a fitted effect of over 30% in size
Pf growth 96h – inhibits malaria parasite growth, 96 h; P. falciparum luciferase reporter growth, 96 h; Potency, µM (doses to about 28.7 µM), for inactives: at the highest dose activity change, negative = inhibition, most hits filed as inhibitors; actives 6.9% (n = 320,000); note: % is set by controls: 0 for no effect and ±100 for the full control effect
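Infected RBCs, 2% Hct / 0.05% parasitemia final; luciferase-reporter P. falciparum; cpd 96 h, 37 C, 5% CO2; luciferase detection reagent; luminescence.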
NS1 inh – influenza NS1 inhibition; actives 0.4% (n = 270,000); Potency, µM (titrated, usually from 46.1 µM), inactives show at the top dose activity, positive = more growth; calls by dose curve; note: actives are rising curves; nearly all actives have a fitted effect of over 50% in size
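A cell-based growth assay was used: compounds that relieve NS1-induced slow growth of budding yeast raise OD600. Assay medium was yeast nitrogen base with ammonium sulphate and -URA supplement, pH 6.0, with 2% galactose.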
Starred values were filed as active, the others as inactive; ! = a repeat was not active; [ ] = remark or other dose. Unless noted, calls come from the whole dose curve; as a rule, active = well fitted inhibition curve with a large enough effect; inconclusive = small, poorly fitted or top-dose-only effect, or another doubt; inactive = no such curve, though single readings can be large or run the other way. Potency is the fitted concentration of half-maximal effect.

What do the screens show for `O=C1CN(S(=O)(=O)c2ccccc2)CCN1S(=O)(=O)c1ccccc1`?
Vaccinia mCherry: -8%; Pf growth 48h: -7%; HCV inhibitor: 5%; Vaccinia Venus: -6%; Pf growth 96h: -3%; NS1 inh: 0%

What do the screens show for `CC(=O)NC(CC(=O)OCC(=O)c1c(N)n(CC(C)C)c(=O)n(C)c1=O)c1ccccc1` (stereo unspecified)?
Vaccinia mCherry: -1%; Pf growth 48h: 12µM*; HCV inhibitor: -7%; Vaccinia Venus: -15%; Pf growth 96h: 9.3µM*

What do the screens show for `COc1cccc(-c2nc(NCc3cccnc3)c3ccccc3n2)c1O`?
Vaccinia mCherry: -13%; Pf growth 48h: 12µM*; HCV inhibitor: inconclusive; Vaccinia Venus: -28%; Pf growth 96h: inconclusive; NS1 inh: 0%

Results for O=C(COc1cccc(NC(=O)c2cccc([N+](=O)[O-])c2)c1)c1ccc(Br)cc1 ?
Pf growth 48h: 109%; HCV inhibitor: 14µM*; Vaccinia Venus: inconclusive; Pf growth 96h: 69%; NS1 inh: 2%

What do the screens show for `Cn1c(=O)n(C)c2cc(NC(=O)CSc3nnc(-c4ccccc4O)n3-c3ccccc3)ccc21`?
Pf growth 48h: inconclusive; HCV inhibitor: inconclusive; Vaccinia Venus: -16%; NS1 inh: -69%

Results for CCCC(=O)NC(c1ccc(OC)cc1)c1ccc2cccnc2c1O (stereo unspecified) ?
Vaccinia mCherry: 8.9µM*; Pf growth 48h: 1.3µM*; HCV inhibitor: 3.2µM*; Vaccinia Venus: inconclusive; Pf growth 96h: inconclusive; NS1 inh: -61%

How did O=[N+]([O-])c1cccc2nc3ccccc3c(NCCCn3ccnc3[N+](=O)[O-])c12 do in these assays?
Vaccinia mCherry: 2.8µM*; HCV inhibitor: inconclusive; Vaccinia Venus: 1.4µM*

How did COc1ccc(C(=O)N/C(=C\c2ccco2)C(=O)NCc2ccco2)cc1 do in these assays?
Pf growth 48h: -6%; HCV inhibitor: 21%; Pf growth 96h: -20%; NS1 inh: 11%

What do the screens show for `COc1ccc(CNc2nc3ccccc3s2)cc1OC`?
Vaccinia mCherry: inactive; Pf growth 48h: 106%; HCV inhibitor: 11µM*; Vaccinia Venus: -1%; Pf growth 96h: inconclusive; NS1 inh: -14%

Results for CN(C)c1nc(N(C)C)nc(N(C#N)CCOc2ccccc2)n1 ?
Pf growth 48h: inconclusive; HCV inhibitor: 11µM*; Vaccinia Venus: -22%; Pf growth 96h: inconclusive; NS1 inh: -4%

Results for COCC(C)NC(=O)c1cc(S(=O)(=O)N2CCCCC2)ccc1N1CCOCC1 (stereo unspecified) ?
Vaccinia mCherry: -10%; Pf growth 48h: -6%; HCV inhibitor: 20%; Vaccinia Venus: -12%; Pf growth 96h: 5%; NS1 inh: 2%

What do the screens show for `Cc1cc(C)c(NC(=O)CSc2nccn2C)c(C)c1`?
Vaccinia mCherry: -9%; Pf growth 48h: 15%; HCV inhibitor: 9%; Vaccinia Venus: -10%; Pf growth 96h: 0.074µM*; NS1 inh: 12%

Results for Nc1c(C(=O)NCCc2ccccc2)c2nc3ccccc3nc2n1CCN1CCOCC1 ?
Vaccinia mCherry: inconclusive; Pf growth 48h: inconclusive; HCV inhibitor: inconclusive; Vaccinia Venus: inconclusive; Pf growth 96h: 2%; NS1 inh: -126%

What do the screens show for `Cc1ccccc1CNc1ncnc2c1ncn2C1OC(CO)C(O)C1O` (stereo unspecified)?
Pf growth 48h: -5%; Pf growth 96h: -13%; NS1 inh: -3%

How did COc1ccc(N(C(=O)CSCC(=O)Nc2cc(C)on2)C(C(=O)NC2CCCCC2)c2ccc(O)c(O)c2)cc1 (stereo unspecified) do in these assays?
Vaccinia mCherry: -14%; Pf growth 48h: -4%; HCV inhibitor: 2%; Vaccinia Venus: -24%; Pf growth 96h: 2.6µM*; NS1 inh: 2%

Results for COc1ccc(C2CC(c3cccc(F)c3)=NN2c2ccc(S(N)(=O)=O)cc2)cc1 (stereo unspecified) ?
Vaccinia mCherry: inconclusive; HCV inhibitor: inconclusive; Vaccinia Venus: -29%

How did CCOC(=O)Cn1c(=O)c(F)cn(Cc2ccc(OC)c([N+](=O)[O-])c2)c1=O do in these assays?
Vaccinia mCherry: -10%; Pf growth 48h: 6%; HCV inhibitor: 0%; Vaccinia Venus: -25%; Pf growth 96h: 10µM*; NS1 inh: 7%

Results for COc1ccc(-n2nc(C(=O)NCC(=O)NCc3ccc(F)cc3)c3ccccc3c2=O)cc1OC ?
Vaccinia mCherry: -29%; Pf growth 48h: 20%; HCV inhibitor: 13µM*; Vaccinia Venus: inconclusive; Pf growth 96h: -35%; NS1 inh: 4%

Results for Nc1ccc(-c2nc3ccccc3[nH]2)cc1 ?
Vaccinia mCherry: 30%; Pf growth 48h: 114%; HCV inhibitor: 3%; Vaccinia Venus: 7%; Pf growth 96h: 117%; NS1 inh: -13%

What do the screens show for `COc1ccc2[nH]c(=O)c(CN(CC3CCCO3)C(=O)Nc3ccc(F)cc3)cc2c1` (stereo unspecified)?
Vaccinia mCherry: -19%; Pf growth 48h: 26%; HCV inhibitor: inconclusive; Vaccinia Venus: -11%; Pf growth 96h: 27%; NS1 inh: -30%

How did COc1ccc(N2C(=O)c3cc4ccccc4cc3C2=O)cc1 do in these assays?
Pf growth 48h: 1%; HCV inhibitor: 5%; Pf growth 96h: 10µM*; NS1 inh: 2%

How did O=S(=O)(c1ccc(Br)cc1)N1CCN=C1SCc1cccc(F)c1 do in these assays?
Pf growth 48h: -3%; HCV inhibitor: -6%; Pf growth 96h: -14%; NS1 inh: -5%

Results for COc1ccc(CC(=O)NCc2ccccc2)cc1 ?
Pf growth 48h: 15%; HCV inhibitor: inconclusive; Pf growth 96h: inconclusive; NS1 inh: 16%

How did CC(C(=O)Nc1cccc([N+](=O)[O-])c1)N1CCN(C/C=C/c2ccccc2)CC1 (stereo unspecified) do in these assays?
Vaccinia mCherry: -20%; Pf growth 48h: inconclusive; HCV inhibitor: inconclusive; Vaccinia Venus: -26%; Pf growth 96h: 13µM*; NS1 inh: -3%

How did COc1ccc(CNC(=O)C(C)Sc2nc(-c3ccccc3)cc(C(F)(F)F)n2)cc1 (stereo unspecified) do in these assays?
Vaccinia mCherry: 0%; Vaccinia Venus: -9%

What do the screens show for `CCOC(=O)c1c(N2C(=O)CC(Sc3ccccc3C(=O)O)C2=O)sc(C)c1C` (stereo unspecified)?
Pf growth 48h: 2.3µM*; HCV inhibitor: 3%; Pf growth 96h: 53%; NS1 inh: -13%

Results for Cc1ccc(Cn2c(O)c(N=NC(=S)Nc3ccccc3F)c3cc(S(=O)(=O)N4CCOCC4)ccc32)cc1 ?
Pf growth 48h: 3.3µM*; HCV inhibitor: inconclusive; Pf growth 96h: 1%

How did Cc1cccc(C)c1NC(=O)C(c1ccncc1)N1CCN(C)CC1 (stereo unspecified) do in these assays?
Vaccinia mCherry: -6%; Vaccinia Venus: -13%

How did Cn1c(=O)c2c(nc(SCCOc3ccc4ccc(=O)oc4c3)n2C)n(C)c1=O do in these assays?
Pf growth 48h: 9%; HCV inhibitor: -21%; Pf growth 96h: 13µM*; NS1 inh: -2%

How did Cc1cc(Nc2ccccc2)nn1C(=O)c1ccc(Cl)cc1 do in these assays?
Vaccinia mCherry: -9%; Pf growth 48h: 31%; HCV inhibitor: inconclusive; Vaccinia Venus: -9%; NS1 inh: -12%

How did O=C(Nc1ccc(F)cc1)N1CCN(CCc2ccccc2)CC1 do in these assays?
Vaccinia mCherry: inactive; Pf growth 48h: inconclusive; HCV inhibitor: -6%; Vaccinia Venus: -3%; Pf growth 96h: 28%; NS1 inh: -1%

Source: PubChem
